# From PubChem BioAssay (EPA / NIEHS)
# Calls of active or inactive are those of the source. Rule for the calls: active = hit-call score of the fitted dose curve at least 0.9, where 1 is the maximum; inactive = score below 0.9.
# Columns and labels:
# [1] = ATG_CRE_CIS: Attagene CIS-FACTORIAL HepG2 Assay for human cAMP Responsive Element (CRE) binding protein 3 (AID 2282926); conditions: HepG2 CRE cis-reporter, Attagene multiplexed mRNA; actives raise or lower the signal
# Method in brief: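 Human liver HepG2, transient MRTU transfection, 24 h compound exposure. Total RNA → oligo(dT) RT → PCR → 6-FAM primer extension → HpaI cut → CE. Activity called both directions vs DMSO.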
# [2] = target: CCAAT/enhancer-binding protein beta (Homo sapiens) (UniProt P17676); test: ATG_C_EBP_CIS: Attagene CIS-FACTORIAL HepG2 Assay for human CCAAT/Enhancer Binding Protein (C/EBP) beta (AID 2282927); conditions: HepG2 Attagene cis-factorial transcription factor reporter; actives raise or lower the signal
# Method in brief: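 HepG2 transiently transfected with multiplexed reporter units under cis-regulatory promoters reporting endogenous C/EBPb activity. After 24 h exposure, reporter mRNA assayed by RT-PCR, fluorescent labelling, HpaI digestion and capillary electrophoresis; bidirectional fitting versus DMSO.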
# [3] = ATG_DR4_LXR_CIS: Attagene CIS-FACTORIAL HepG2 Assay for human Liver X Receptor (LXR), DR4 submotif (AID 2282929); conditions: HepG2 Attagene DR4 cis-reporter, mRNA transcription; actives raise or lower the signal
# Method in brief: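 Endogenous factor activity at a DR4 cis-element is read as reporter mRNA in transiently transfected HepG2 cells. Exposure lasts 24 h; transcripts are amplified, fluorescently labelled and sized by capillary electrophoresis, with DMSO as baseline.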
# [4] = ATG_AP_1_CIS: Attagene CIS-FACTORIAL HepG2 Assay for human Activator Protein 1 (AP-1) (AID 2282931); conditions: HepG2 Attagene cis-factorial AP-1 reporter mRNA; actives raise or lower the signal
# Method in brief: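 Fluorescence of labelled PCR fragments separated by capillary electrophoresis gives reporter mRNA levels. HepG2 with transfected cis-regulated reporter units, 24 h exposure; DMSO serves as baseline for bidirectional curve fits.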
# [5] = ATG_AP_2_CIS: Attagene CIS-FACTORIAL HepG2 Assay for human Activator Protein 2 (AP-2) (AID 2282932); conditions: HepG2 AP-2 cis-reporter, Attagene transcription factor profiling; actives raise or lower the signal
# Method in brief: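 Multiplexed mRNA reporter assay in HepG2: cis-regulated units report endogenous factor activity after 24 h treatment. Fluorescence from capillary electrophoresis of RT-PCR products gives the signal, with DMSO as baseline.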
# [6] = ATG_BRE_CIS: Attagene CIS-FACTORIAL HepG2 Assay for human Bone Morphogenetic Protein (BMP) Response Element (BRE) (AID 2282933); conditions: HepG2 BMP response element reporter, Attagene transcription factor profiling; actives raise or lower the signal
# Method in brief: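 HepG2 cells transiently transfected with CIS reporter units (endogenous TF activity, BMP response element), dosed 24 h. Reporter mRNA quantified by RT-PCR, fluorescent labelling and capillary electrophoresis; bidirectional fit vs DMSO baseline.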
# [7] = target: Transcription factor E2F1 (Homo sapiens) (UniProt Q01094); test: ATG_E2F_CIS: Attagene CIS-FACTORIAL HepG2 Assay for human E2F Transcription Factor 1 (AID 2282935); conditions: HepG2 Attagene cis-reporter, E2F reporter RNA transcripts; actives raise or lower the signal
# Method in brief: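 Measures reporter transcript levels via RT-PCR with capillary electrophoresis detection in HepG2 cells harboring cis-regulated reporter units; 24 h post-dose; bidirectional curve fitting with DMSO as baseline.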
# [8] = ATG_E_Box_CIS: Attagene CIS-FACTORIAL HepG2 Assay for human Enhancer Box (E-box) (AID 2282936); conditions: HepG2 E-box cis-reporter transcription, actives raise or lower the signal
# Method in brief: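 First, HepG2 cells receive multiple cis-regulated reporter constructs by transient transfection. Next, chemicals are applied for 24 h. Finally, reporter mRNA is quantified via RT-PCR and capillary electrophoresis, with DMSO as baseline.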
# [9] = ATG_EGR_CIS: Attagene CIS-FACTORIAL HepG2 Assay for human Early Growth Response 1 (EGR1) (AID 2282938); conditions: HepG2 Attagene CIS-FACTORIAL EGR reporter mRNA; actives raise or lower the signal
# Method in brief: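 HepG2, transient MRTU transfection (cis promoters), 24 h compound. RNA → RT (oligo-dT) → PCR → 6-FAM labelling → HpaI cut → CE fluorescence. Bidirectional fit, DMSO baseline.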
# [10] = ATG_M_19_CIS: Attagene CIS-FACTORIAL HepG2 Assay for M19 Transcription Factor (Internal Marker) (AID 2282939); conditions: HepG2 Attagene CIS-FACTORIAL M19 internal marker reporter; actives raise or lower the signal
# Method in brief: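 HepG2 cells transiently transfected with cis-regulated multiplexed reporter units, dosed 24 h. Reporter mRNA quantified by RT-PCR and capillary electrophoresis; internal background marker fitted bidirectionally versus DMSO.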
# [11] = ATG_ERE_CIS: Attagene CIS-FACTORIAL HepG2 Assay for Estrogen Response Element (ERE) (AID 2282940); conditions: HepG2 ERE cis-reporter, Attagene RNA transcript; actives raise or lower the signal
# Method in brief: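 HepG2 cells transiently transfected with multiplexed cis-element reporter units, measuring endogenous transcription factor activity; ERE reporter mRNA quantified after 24 h exposure by RT-PCR, fluorescent labelling, HpaI digestion and capillary electrophoresis. Bidirectional change versus DMSO.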
# [12] = ATG_Ets_CIS: Attagene CIS-FACTORIAL HepG2 Assay for human Erythroblast Transformation Specific (ETS) (AID 2282941); conditions: HepG2 ETS cis-reporter transcription, actives raise or lower the signal
# Method in brief: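 HepG2 cells transiently transfected with cis-promoter reporter transcription units were dosed for 24 h; reporter mRNA was measured by RT-PCR, 6-FAM primer extension, HpaI digestion and capillary electrophoresis, with bidirectional fitting against DMSO baseline.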
# [13] = target: Hepatocyte nuclear factor 3-beta (Homo sapiens) (UniProt Q9Y261); test: ATG_FoxA2_CIS: Attagene CIS-FACTORIAL HepG2 Assay for human Forkhead box A2 (FOXA2) (AID 2282942); conditions: HepG2 cis-reporter transcription factor activity, 24 h; actives raise or lower the signal
# Method in brief: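 Cells: HepG2, transient multiplex reporter transfection. Exposure 24 h. Detection: reporter-specific RT-PCR, fluorescent labelling, restriction digest, capillary electrophoresis. Analysis: bidirectional curve fit, DMSO as negative control.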
# [14] = ATG_FoxO_CIS: Attagene CIS-FACTORIAL HepG2 Assay for human Forkhead box O (FoxO) (AID 2282943); conditions: HepG2 Attagene cis-reporter, FoxO element, mRNA; actives raise or lower the signal
# Method in brief: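 HepG2 cells transiently transfected with cis-element-driven reporter units report endogenous FoxO activity. After 24 h chemical exposure, reporter mRNA quantified by RT-PCR, fluorescent labeling, HpaI digestion and capillary electrophoresis; bidirectional fit versus DMSO.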
# [15] = ATG_GATA_CIS: Attagene CIS-FACTORIAL HepG2 Assay for human GATA Binding Protein (AID 2282944); conditions: HepG2 GATA cis-element reporter, Attagene multiplex mRNA; actives raise or lower the signal
# Method in brief: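 HepG2 cells transiently transfected with multiplexed cis-element reporter units measure endogenous GATA activity; after 24 h compound exposure, reporter mRNA quantified by RT-PCR and capillary electrophoresis. Changes fitted in both directions vs DMSO.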
# [16] = target: Aryl hydrocarbon receptor (Homo sapiens) (UniProt P35869); test: ATG_Ahr_CIS: Attagene CIS-FACTORIAL HepG2 Assay for human Aryl Hydrocarbon Receptor (Ahr) (AID 2282930); conditions: HepG2 AhR cis-factorial reporter transcription; actives raise or lower the signal
# Method in brief: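 HepG2 cells transiently transfected with cis-element-driven multiplexed reporter units; endogenous AhR activity read as reporter mRNA 24 h after dosing, via RT-PCR, 6-FAM labelling, HpaI digestion and capillary electrophoresis. Bidirectional fit relative to DMSO.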
# [17] = ATG_M_61_CIS: Attagene CIS-FACTORIAL HepG2 Assay for M61 Transcription Factor (Internal Marker) (AID 2282937); conditions: HepG2 Attagene CIS-FACTORIAL M61 internal marker reporter; actives raise or lower the signal
# Method in brief: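 This endpoint serves as an internal background control within a multiplexed HepG2 cis-reporter panel. Cells are exposed for 24 h; reporter mRNA is amplified, fluorescently labelled and sized by capillary electrophoresis, with DMSO as negative control.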
# [18] = ATG_CMV_CIS: Attagene CIS-FACTORIAL HepG2 Assay for human CMV (Internal Marker) (AID 2282928); conditions: HepG2 CMV promoter reporter, transcription factor profiling; actives raise or lower the signal;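 note: endpoint acts as a background internal control marker rather than a target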
# Method in brief: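 HepG2 cells transiently transfected with multiple cis-regulated reporter units; 24 h compound exposure. Reporter mRNA quantified by RT-PCR, 6-FAM primer-extension labeling, HpaI digestion and capillary electrophoresis; bidirectional fitting against DMSO baseline.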
# [19] = target: Retinoic acid receptor alpha (Homo sapiens) (UniProt P10276); test: ATG_DR5_RAR_CIS: Attagene CIS-FACTORIAL HepG2 Assay for human Retinoic Acid Receptor Alpha (RARE), DR5 submotif (AID 2282934); conditions: HepG2 Attagene cis-factorial RARE DR5 reporter, mRNA; actives raise or lower the signal
# Method in brief: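 HepG2 cells transiently transfected with multiplexed reporter units; DR5 cis-element drives reporter through endogenous transcription factors. After 24 h dosing, reporter mRNA quantified by RT-PCR, fluorescent labeling, HpaI digestion and capillary electrophoresis; bidirectional fitting versus DMSO.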
# Chain of Aryl hydrocarbon receptor (Homo sapiens) (P35869 whole entry, looked up): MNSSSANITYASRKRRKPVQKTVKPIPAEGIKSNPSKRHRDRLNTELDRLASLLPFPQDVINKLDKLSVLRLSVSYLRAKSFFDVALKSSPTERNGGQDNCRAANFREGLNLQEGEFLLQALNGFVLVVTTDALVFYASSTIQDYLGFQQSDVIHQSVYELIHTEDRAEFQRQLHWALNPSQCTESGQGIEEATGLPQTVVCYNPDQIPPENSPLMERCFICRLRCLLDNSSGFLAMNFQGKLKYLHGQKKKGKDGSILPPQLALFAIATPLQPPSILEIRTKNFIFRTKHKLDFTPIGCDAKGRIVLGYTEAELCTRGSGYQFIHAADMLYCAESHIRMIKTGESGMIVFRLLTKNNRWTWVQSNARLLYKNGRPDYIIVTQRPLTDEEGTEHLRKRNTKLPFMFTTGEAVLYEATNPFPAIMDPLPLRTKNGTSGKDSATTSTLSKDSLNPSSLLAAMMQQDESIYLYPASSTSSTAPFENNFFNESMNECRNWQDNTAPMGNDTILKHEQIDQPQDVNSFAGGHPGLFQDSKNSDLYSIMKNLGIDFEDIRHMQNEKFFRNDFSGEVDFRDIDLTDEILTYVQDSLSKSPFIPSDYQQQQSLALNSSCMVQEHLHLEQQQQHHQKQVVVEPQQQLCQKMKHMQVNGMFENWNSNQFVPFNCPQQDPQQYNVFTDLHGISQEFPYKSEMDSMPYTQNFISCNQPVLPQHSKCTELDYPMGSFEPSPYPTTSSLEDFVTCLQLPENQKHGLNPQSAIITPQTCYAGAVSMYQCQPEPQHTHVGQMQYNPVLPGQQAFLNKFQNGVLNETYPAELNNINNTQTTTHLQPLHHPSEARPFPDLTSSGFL
# Chain of Hepatocyte nuclear factor 3-beta (Homo sapiens) (Q9Y261 whole entry, looked up): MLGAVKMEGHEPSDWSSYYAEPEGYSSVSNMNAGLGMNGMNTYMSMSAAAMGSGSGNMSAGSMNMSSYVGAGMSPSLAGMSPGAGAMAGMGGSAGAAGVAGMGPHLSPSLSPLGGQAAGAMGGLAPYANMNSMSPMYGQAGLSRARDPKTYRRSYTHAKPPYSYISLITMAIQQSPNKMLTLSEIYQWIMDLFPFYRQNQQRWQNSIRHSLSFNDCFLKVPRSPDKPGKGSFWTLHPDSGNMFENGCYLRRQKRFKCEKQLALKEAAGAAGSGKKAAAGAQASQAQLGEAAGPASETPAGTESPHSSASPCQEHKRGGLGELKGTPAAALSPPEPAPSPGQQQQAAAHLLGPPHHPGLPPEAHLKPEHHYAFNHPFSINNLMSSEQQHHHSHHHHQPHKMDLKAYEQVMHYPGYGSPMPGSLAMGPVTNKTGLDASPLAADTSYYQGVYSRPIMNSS
# Chain of CCAAT/enhancer-binding protein beta (Homo sapiens) (P17676 whole entry, looked up): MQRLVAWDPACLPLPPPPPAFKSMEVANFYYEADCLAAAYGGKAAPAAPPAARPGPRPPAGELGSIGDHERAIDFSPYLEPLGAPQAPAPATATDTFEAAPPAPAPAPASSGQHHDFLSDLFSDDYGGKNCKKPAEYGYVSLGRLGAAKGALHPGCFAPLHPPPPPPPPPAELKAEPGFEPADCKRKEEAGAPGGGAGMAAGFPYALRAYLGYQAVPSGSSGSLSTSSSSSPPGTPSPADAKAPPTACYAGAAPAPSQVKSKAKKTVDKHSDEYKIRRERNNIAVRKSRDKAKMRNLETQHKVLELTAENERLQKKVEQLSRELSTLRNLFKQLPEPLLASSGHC
# Chain of Transcription factor E2F1 (Homo sapiens) (Q01094 whole entry, looked up): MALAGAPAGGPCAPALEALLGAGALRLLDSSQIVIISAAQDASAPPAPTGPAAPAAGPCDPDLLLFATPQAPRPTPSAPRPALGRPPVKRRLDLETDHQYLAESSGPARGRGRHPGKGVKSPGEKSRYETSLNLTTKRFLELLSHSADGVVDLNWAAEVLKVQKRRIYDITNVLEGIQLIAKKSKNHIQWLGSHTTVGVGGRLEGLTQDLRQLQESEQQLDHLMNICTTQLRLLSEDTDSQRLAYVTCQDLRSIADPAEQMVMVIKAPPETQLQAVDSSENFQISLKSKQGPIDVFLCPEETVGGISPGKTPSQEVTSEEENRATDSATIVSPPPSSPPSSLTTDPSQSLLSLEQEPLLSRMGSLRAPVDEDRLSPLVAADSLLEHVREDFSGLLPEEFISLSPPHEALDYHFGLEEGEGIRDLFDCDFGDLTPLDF
# Chain of Retinoic acid receptor alpha (Homo sapiens) (P10276 whole entry, looked up): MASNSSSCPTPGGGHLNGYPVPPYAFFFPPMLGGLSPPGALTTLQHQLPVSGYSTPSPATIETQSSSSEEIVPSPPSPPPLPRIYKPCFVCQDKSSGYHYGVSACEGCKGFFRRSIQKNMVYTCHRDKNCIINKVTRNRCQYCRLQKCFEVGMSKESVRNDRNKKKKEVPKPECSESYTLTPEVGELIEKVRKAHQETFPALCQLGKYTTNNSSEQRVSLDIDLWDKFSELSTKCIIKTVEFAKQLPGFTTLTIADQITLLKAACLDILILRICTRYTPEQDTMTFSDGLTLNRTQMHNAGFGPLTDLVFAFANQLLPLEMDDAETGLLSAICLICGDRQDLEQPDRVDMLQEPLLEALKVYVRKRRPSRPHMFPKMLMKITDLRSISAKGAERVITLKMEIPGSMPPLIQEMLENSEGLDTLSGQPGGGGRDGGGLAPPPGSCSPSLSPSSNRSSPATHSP
smiles,measurement,setting,value
CC(O)COCC(C)O (stereo unspecified),outcome,[1],inactive
same,outcome,[2],inactive
same,outcome,[3],inactive
same,outcome,[4],inactive
same,outcome,[5],inactive
same,outcome,[6],inactive
same,outcome,[7],inactive
same,outcome,[8],inactive
same,outcome,[9],inactive
same,outcome,[10],inactive
same,outcome,[11],inactive
same,outcome,[12],inactive
same,outcome,[13],inactive
same,outcome,[14],inactive
same,outcome,[15],inactive
CC(=O)CCC(=O)O,outcome,[1],inactive
same,outcome,[2],inactive
same,outcome,[16],inactive
same,outcome,[4],inactive
same,outcome,[5],inactive
same,outcome,[6],inactive
same,outcome,[7],inactive
same,outcome,[8],inactive
same,outcome,[17],inactive
same,outcome,[9],inactive
same,outcome,[10],inactive
same,outcome,[11],inactive
same,outcome,[12],inactive
same,outcome,[13],inactive
same,outcome,[14],inactive
same,outcome,[15],inactive
CC(C)(O)C(=O)c1ccc(OCCO)cc1,outcome,[1],inactive
same,outcome,[2],inactive
same,outcome,[18],inactive
same,outcome,[4],inactive
same,outcome,[5],inactive
same,outcome,[6],inactive
same,outcome,[7],inactive
same,outcome,[8],inactive
same,outcome,[17],inactive
same,outcome,[9],inactive
same,outcome,[10],inactive
same,outcome,[11],inactive
same,outcome,[12],inactive
same,outcome,[13],inactive
same,outcome,[14],inactive
same,outcome,[15],inactive
CC(C)N(c1ccccc1)C(C)C,outcome,[1],inactive
same,outcome,[2],inactive
same,outcome,[3],inactive
same,outcome,[16],inactive
same,outcome,[4],inactive
same,outcome,[5],inactive
same,outcome,[6],inactive
same,outcome,[7],inactive
same,outcome,[8],inactive
same,outcome,[17],inactive
same,outcome,[9],inactive
same,outcome,[10],inactive
same,outcome,[11],inactive
same,outcome,[12],inactive
same,outcome,[13],inactive
same,outcome,[14],inactive
same,outcome,[15],inactive
CCC(=O)OC(C)(C)C1CC=C(C)CC1 (stereo unspecified),outcome,[1],inactive
same,outcome,[2],inactive
same,outcome,[3],inactive
same,outcome,[4],inactive
same,outcome,[5],inactive
same,outcome,[6],inactive
same,outcome,[19],inactive
same,outcome,[7],inactive
same,outcome,[8],inactive
same,outcome,[9],inactive
same,outcome,[10],inactive
same,AC50,[11],100 µM (active)
same,outcome,[12],inactive
same,outcome,[13],inactive
same,outcome,[14],inactive
same,outcome,[15],inactive
C=CC(O)CCCCC (stereo unspecified),outcome,[1],inactive
same,outcome,[2],inactive
same,outcome,[18],inactive
same,outcome,[4],inactive
same,outcome,[5],inactive
same,outcome,[6],inactive
same,outcome,[7],inactive
same,outcome,[8],inactive
same,outcome,[17],inactive
same,AC50,[9],100 µM (active)
same,outcome,[10],inactive
same,outcome,[12],inactive
same,outcome,[13],inactive
same,AC50,[14],100 µM (active)
same,outcome,[15],inactive
C/C=C(\C)C(=O)OC/C=C(\C)CCC=C(C)C,outcome,[1],inactive
same,outcome,[2],inactive
same,outcome,[3],inactive
same,outcome,[16],inactive
same,outcome,[4],inactive
same,outcome,[5],inactive
same,outcome,[6],inactive
same,outcome,[19],inactive
same,outcome,[7],inactive
same,outcome,[8],inactive
same,outcome,[17],inactive
same,outcome,[9],inactive
same,outcome,[10],inactive
same,AC50,[11],39 µM (active)
same,outcome,[12],inactive
same,outcome,[13],inactive
same,outcome,[14],inactive
same,outcome,[15],inactive
CCCCN(CCO)CCO,outcome,[1],inactive
same,outcome,[2],inactive
same,outcome,[3],inactive
same,outcome,[16],inactive
same,outcome,[4],inactive
same,outcome,[5],inactive
same,outcome,[6],inactive
same,outcome,[7],inactive
same,outcome,[8],inactive
same,outcome,[17],inactive
same,outcome,[9],inactive
same,outcome,[10],inactive
same,outcome,[11],inactive
same,outcome,[12],inactive
same,outcome,[13],inactive
same,outcome,[14],inactive
same,outcome,[15],inactive
CC(=O)OC/C=C(C)/C=C/C=C(C)/C=C/C1=C(C)CCCC1(C)C,outcome,[1],inactive
same,outcome,[2],inactive
same,outcome,[3],inactive
same,outcome,[16],inactive
same,AC50,[4],40.6 µM (active)
same,outcome,[5],inactive
same,outcome,[7],inactive
same,outcome,[8],inactive
same,outcome,[17],inactive
same,AC50,[9],122 µM (active)
same,outcome,[10],inactive
same,outcome,[11],inactive
same,outcome,[12],inactive
same,outcome,[13],inactive
same,outcome,[14],inactive
same,outcome,[15],inactive
